# Assay outcomes as filed in PubChem BioAssay.
# KCNQ2 block: inhibitors of rat KCNQ2 potassium channel. B-score at 10 µM. 1.1% of 310,000 active. AID 2156. O88943. CHO-K1 KCNQ2, FluxOR thallium flux, 20 min; active compounds read low;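 active = fluorescence ratio B-score at most minus 3 library SDs, with starting brightness B-score within 2 library SDs, cut at about -5.5 in these data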
# KCNQ2 pot: potentiators of rat KCNQ2 potassium channel; O88943; CHO-K1 KCNQ2, FluxOR thallium flux fluorescence; active compounds read high; B-score at 10 µM; 0.54% of 310,000 active; AID 2239;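 active = fluorescence ratio B-score at least 3 SD of library B-scores, with initial fluorescence B-score within 3 of them, cut at about 5.3 in these data; same plate scores as AID 2156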;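 also: B-score of peak minus minimum over baseline fluorescence ratio after K+ and Tl+ stimulus; positive B-score means potentiation of KCNQ2 with more thallium influx and brighter signal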
# * hit, by the source's call; i = inactive; nt = not tested or not shown. Compounds with a hit are over-represented: about 1.6% of the library has one in this group of screens.
SMILES,KCNQ2 block,KCNQ2 pot
CCn1c(COc2cccc(OC)c2)nnc1SCC(=O)Nc1ccccc1C(=O)OC,-5.7*,-5.7
NNc1nc2c(F)cccc2s1,i,nt
COc1cc2c(cc1OC)CN(C(=O)c1oc3ccccc3c1C)CC2,i,nt
C[C@H]1CC[C@]2(O[C@H](CCO)C[C@H](O)[C@H]2O)O1,i,0.21
CN(C)c1ccc(C2(c3ccc(N(C)C)cc3)OC(=O)c3cc(N)ccc32)cc1,i,nt
COc1ccc(CN2CCN(Cc3cc4ccccc4o3)CC2CCO)c(F)c1 (stereo not given),i,nt
O=C(CN1C(=O)COc2ccccc21)N(Cc1ccccc1)Cc1ccccn1,-6.1*,-6.1
Cc1nc2c(c(=O)n1CCC1=CCCCC1)c1nc3ccccc3nc1n2/N=C/c1ccco1,-7.7*,-7.7
CC(=O)N1CCn2c3c(c4cc(C)ccc42)CCCC31 (stereo not given),i,0.68
N#CC(c1cccc(Cl)c1)c1ccc2c(C(F)(F)F)cc(C(F)(F)F)nc2n1 (stereo not given),i,15*
COc1ccc(N(C)S(=O)(=O)c2ccc3c(c2)NC(=O)CC(=O)N3)c(OC)c1,i,0.12
COc1ccc(/C=C/C2=CC(C)(C)NC(=S)N2)cc1,i,nt
CCCN(C(=O)C1CCCN(c2ncnc3c2nc2n3CCCCC2)C1)c1ccc(F)cc1 (stereo not given),i,nt
CC1=C(C(=O)OC2CCCC2)C(c2coc3ccccc3c2=O)C2=C(CC(C)(C)CC2=O)N1 (stereo not given),i,nt
COc1ccc(CCNC(=O)c2cccc(NS(=O)(=O)c3ccccc3F)c2)cc1OC,i,0.43
O=C(c1ccc(F)cc1)N(c1ccccn1)C1CCCCC1,i,0.25
Fc1ccc(-c2nc3ccccc3[nH]2)cc1,i,0.68
O=C(O)CCCC(=O)Nc1ccccc1Oc1ccccc1,i,nt
CC(C(=O)O)n1c(-c2ccn[nH]2)n[nH]c1=S (stereo not given),i,0.47
Cc1ccsc1/C=C1/SC(N2CCOCC2)=NC1=O,i,0.11
CCCCOc1ccc(N(CC(=O)NCCOC)C(=O)CCC(=O)Nc2ccccn2)cc1,i,0.01
Cc1cc([N+](=O)[O-])c(NCCCCCCO)c([N+](=O)[O-])c1,i,0.39
O=C(c1c[nH]c(C(=O)C(Cl)(Cl)Cl)c1)c1ccc(F)cc1F,i,nt
CC(CCc1ccco1)N(C)S(=O)(=O)c1csc(C(N)=O)c1 (stereo not given),i,0.17
Cc1ccc(N2C(=O)c3ccccc3C2C(=O)c2ccc(C)c(C)c2O)cc1 (stereo not given),i,nt
SMILES,KCNQ2 block,KCNQ2 pot
O=C(C1=C[C@@H](c2csc3ccccc23)C[C@@H](OCc2ccc(CO)cc2)O1)N1CCN(Cc2ccccc2)CC1,-6.2*,-6.2
CC(C)C(CCNC(=O)CC(Cc1ccccc1)c1ccco1)c1ccco1 (stereo not given),-14*,-14
CC(C)C(NC(=O)c1c(F)cccc1F)C(=O)NCCc1ccc(S(N)(=O)=O)cc1 (stereo not given),i,0.54
COc1ccc(/C=N/c2sc3c(c2C#N)CCN(Cc2ccccc2)C3)c(O)c1,i,nt
O=C(NCCNC(=O)c1ccccc1F)c1ccco1,i,nt
CC(C)(C)CC(=O)N[C@@H](Cc1ccccc1)c1nc2ccccc2[nH]1,-7.2*,-7.2
N#Cc1ccc(/C=N/NC(=O)c2cccc(S(=O)(=O)N3CCOCC3)c2)cc1,i,nt
c1ccc(CC2CCN(C(c3cccs3)c3nnnn3C3CCCC3)CC2)cc1 (stereo not given),i,nt
COc1cccc(-c2nn(-c3ccc(C)cc3)cc2C(=O)N2CCc3cc(OC)c(OC)cc3C2)c1,-6.2*,-6.2
Cc1cc(C)n(CCOC(=O)c2sc3ccccc3c2Cl)n1,-10*,-10
CCOC(=O)c1oc2ccccc2c1NC(=O)c1ccc(Cl)s1,-7.6*,-7.6
Cn1cnnc1SCC(=O)Nc1cc(S(=O)(=O)N2CCCCC2)ccc1Cl,i,nt
Cc1cc(NC(=O)COC(=O)[C@H](Cc2c[nH]c3ccccc23)NC(=O)c2ccc(F)cc2)no1,-7.2*,-7.2
Cc1ccccc1NC(=O)CSc1ccncc1,i,nt
CN(CC(=O)Nc1cc(Cl)cc(Cl)c1)Cc1cccs1,-5.6*,-5.6
O=C(C1CCN(S(=O)(=O)c2ccccc2)CC1)N1CCCCCC1,i,1.2
Cc1ccc(C)c(NC(=O)CCC(=O)NN=C2CCCC2)c1,i,0.44
C[C@@H]1CC=C[C@H]2[C@H]1C(=O)N(Cc1ccccc1)[C@H]2c1ccc2ccccc2c1Br,-7.5*,-7.5
CCOC(=O)C(CCCCOc1cccc(CC)c1)C(=O)OCC,-5.6*,-5.6
c1ccc(-c2oc3ncnc(NCCCn4ccnc4)c3c2-c2ccccc2)cc1,i,nt
Cc1ccc(S(=O)(=O)NC2c3cccc4cccc(c34)C2Sc2nc(C)cc(C)n2)cc1 (stereo not given),-6.4*,-6.4
COc1ccc(C(=O)Nc2sc(C)c(-c3ccccc3)c2C#N)cc1OC,-6.4*,-6.4
Cc1ccc(C)c(CN2C(=O)NC3(CCCCCC3)C2=O)c1,i,1.2
